Source: PubChem
Luciferase inh – inhibitors of firefly (Photinus pyralis) luciferase; AID 1347043; P08659; actives 2.5% (n = 76,000); Potency, µM (highest dose often 115 µM), usual class: inhibitors; purified P. pyralis luciferase, luminescence, biochemical; note: nearly all actives have a fitted effect of over 65% in size
Target sequence (P08659 whole entry, looked up): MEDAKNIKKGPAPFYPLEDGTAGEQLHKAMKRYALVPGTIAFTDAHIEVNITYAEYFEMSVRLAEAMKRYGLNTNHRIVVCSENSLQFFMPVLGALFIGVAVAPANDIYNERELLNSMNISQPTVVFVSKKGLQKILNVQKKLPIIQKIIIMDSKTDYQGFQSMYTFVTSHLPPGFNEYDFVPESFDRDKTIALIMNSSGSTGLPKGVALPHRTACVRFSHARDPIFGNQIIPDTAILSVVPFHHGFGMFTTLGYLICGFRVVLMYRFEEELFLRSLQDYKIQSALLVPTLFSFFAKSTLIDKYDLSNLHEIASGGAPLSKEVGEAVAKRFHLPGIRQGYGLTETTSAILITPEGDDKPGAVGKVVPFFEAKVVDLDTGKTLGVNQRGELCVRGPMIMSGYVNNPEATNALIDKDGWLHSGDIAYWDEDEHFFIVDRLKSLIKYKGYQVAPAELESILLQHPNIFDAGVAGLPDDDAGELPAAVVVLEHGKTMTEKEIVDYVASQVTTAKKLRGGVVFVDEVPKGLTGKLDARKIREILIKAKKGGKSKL
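Cell-free enzyme assay, 10nM P. pyralis luciferase, luciferin and ATP each at 10uM. Inhibition profiled over a 6-point titration, read as luminescence.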
SNCA expr inh – inhibitors of alpha-synuclein (SNCA) gene expression | Potency, µM (highest dose often 57.2 µM), hits mostly inhibitors | AID 1671194 | actives 0.17% (n = 140,000) | HEK-293 SNCA-luciferase knock-in, luminescence, 24 h; note: nearly all actives have a fitted effect of over 45% in size
NIH3T3 tox – NIH 3T3 cell cytotoxicity | NIH 3T3 viability, CellTiter-Glo ATP luminescence, 48-72 h | Potency, µM (titrated, usually from 96.7 µM), actives largely listed as inhibitors | actives 4.3% (n = 94,000) | AID 1345082; note: nearly all actives have a fitted effect of over 55% in size
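Viability of NIH 3T3 cells after 48 or 72 hr compound treatment at 37 °C was assessed by CellTiter-Glo, with luminescence imaged following a 10 min room-temperature step.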
HEK cytotox – HEK 293 cell cytotoxicity. HEK 293 viability, ATP luminescence (CellTiter-Glo), 48-72 h. Potency, µM (doses to about 115 µM), most hits filed as inhibitors. actives 6.6% (n = 94,000). AID 1345083; note: nearly all actives have a fitted effect of over 60% in size
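Luminescence from cellular ATP, measured with CellTiter-Glo, indicates HEK 293 viability. Cells plated at 250 cells/well are treated with compound for 48 or 72 hr at 37 degree Celsius before reagent addition.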
IP6K1 inh – blocks human inositol hexakisphosphate kinase 1; Q92551; IP6K1 kinase, ADP-Glo luminescence, 2 h; active compounds read low; activity change, % (series mostly up to about 58 µM); actives 0.81% (n = 140,000); in the data active = activity change below about -25%
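ADP-Glo luminescence measures ADP made by human IP6K1 during a 2 h RT reaction with ATP/IP6 (mix at 1.3 mM/130 uM); top library doses 57.5 and 19.1 uM final.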
HEK293 viab – reduces viability of HEK-293 SNCA reporter cells | actives 0.12% (n = 150,000) | HEK-293-SNCA-luc viability, GF-AFC fluorescence, 24 h | AID 1671193 | Potency, µM (doses to about 57.1 µM), hits mostly cytotoxic; note: nearly all actives have a fitted effect of over 30% in size
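Cytotoxicity counterscreen: after 24 h compound treatment of genome-edited SNCA-luciferase HEK-293 cells, live-cell protease substrate GF-AFC read by fluorescence after 30 min; activity scaled between DMSO (0%) and medium-only (-100%), curves Hill-fitted.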
A number is an active result; 0 = inactive; ? = inconclusive; - = no result shown; [ ] = remark or other dose. Only some compounds are listed: those with a hit (about 7.3% of all), similar ones and a draw of the others. Unless noted, calls come from the whole dose curve; as a rule, active = well fitted curve in the direction sought with a large enough effect; inconclusive = small, poorly fitted or top-dose-only effect, or another doubt; inactive = no such curve, though single readings can be large; an effect the other way counts as inactive or inconclusive.

SMILES | Luciferase inh | SNCA expr inh | NIH3T3 tox | HEK cytotox | IP6K1 inh | HEK293 viab
COc1ccc(CC(=O)N[C@H](C)c2c(-c3ccc(F)cc3)noc2C(=O)O)cc1 | 0 | 0 | 0 | 0 | 0 | 0
CCOC(=O)CCNC(=O)N1CCCCCCNC(=O)[C@@H]2C[C@@H](c3nc(-c4cccnc4)no3)C[C@@H]21 | 0 | ? | 0 | 0 | 0 | ?
Cc1nn2c(c1-c1cccc3cn[nH]c13)N(C(=O)c1cccc(Cl)c1)CCC2 | 0 | ? | ? | 50µM | 0 | 0
Cc1ccc(C2Cn3nnc(C(=O)N4CCC(C(=O)NCC(C)C)CC4)c3CO2)cc1 (centres undefined) | 22.4µM | 0 | 0 | 0 | 0 | 0
O=C(c1ccccc1)N1CCn2c(nnc2C2CCNCC2)C1 | - | 0 | 0 | 0 | 0 | 0
Cc1ccccc1NC(=O)CC[C@H]1NC(=O)c2ccccc2NC1=O | 0 | 0 | 0 | 0 | 0 | 0
O=C(NC1CCN(Cc2cccc(-c3cccs3)c2)CC1)c1ccc(C(F)(F)F)cc1 | - | 0 | ? | ? | 0 | 0[12.5 µM]
O=C(c1ccccc1Cl)N1CCCC(c2nn(-c3ccc(F)cc3)c(=O)[nH]2)C1 (centres undefined) | 0 | 0 | ? | ? | 0 | 0
O=C(COc1ccc(Cl)cc1Cl)N1CCC(N2CCOC2=O)CC1 | 0 | 0 | 0 | 0 | 0 | 0
CNC(c1ccccc1)c1nc(-c2cccnn2)no1 (centres undefined) | 0 | ? | 0 | 0 | 0 | 0
O=C(c1cccc(Cl)c1)N1CCN(c2nccc(Nc3ccccc3Cl)n2)CC1 | - | 0 | ? | ? | 0 | 0
Cc1cc(=O)n(CC(=O)Nc2ccc(Br)cc2)c(N2CCc3ccccc3C2)n1 | 0 | 0 | ? | 89µM | 0 | 0
Fc1cc(F)cc(Cc2nc3nccc(-c4cccs4)n3n2)c1 | 0 | 0 | ? | ? | 0 | 0
CC(C)=CCn1c(-c2ccc(F)cc2)cn2cc(C(=O)N3CC[C@H](O)C3)nc2c1=O | 0 | 0 | ? | 0 | 0 | 0
Cc1nc(-c2ccccc2)n(CC(=O)Nc2cccc(Cl)c2)c(=O)c1CCO | 0 | ? | ? | 25µM | 0 | 0
COc1ccc(-c2noc(CC3CCN(C(=O)CCc4ccccc4)CC3)n2)cc1 | 0 | 0 | ? | 35µM | 0 | 0
COc1ccc(F)cc1-c1cccc(C(=O)NCCNC(C)=O)c1 | - | 0 | ? | 0 | 0 | 0
Cc1nc(N2CCN(C(=O)c3ccc(C#N)cc3)CC2)cc(C(F)(F)F)n1 | 0 | 0 | 0 | 0 | 0 | 0
CCOc1ccccc1CN1CCC([C@@H]2CNC[C@H]2CO)CC1 | 0 | 25.1µM | 0 | 0 | 0 | 0[12.5 µM]
O=C(NC1CCN(CCn2nc3n(c2=O)CCCC3)C1)c1ccccc1F (centres undefined) | - | - | 0 | 0 | 0 | -
COc1cccc(-c2cc3c(=O)n(CCNC(=O)c4ccccc4OC)ccn3n2)c1 | ? | 0 | 0 | ? | 0 | 0
COc1ccc(C(=O)N2CCCC(Cc3ncc(C)n3Cc3ccccc3)C2)c(OC)c1 (centres undefined) | 22µM | 0 | 0 | 0 | 0 | 0
O=C1CC(c2ccccc2)N(Cc2ccncc2)CCCN(C(=O)C2CCC2)CCN1 (centres undefined) | 0 | ? | 0 | 0 | 0 | 0
C=CCS(=O)(=O)N1CCCC(CCc2cccc(OC)c2)C1 (centres undefined) | 0 | 0 | 0 | ? | 0 | 0
OCC1CN(c2ncccn2)CC12CCN(Cc1cccc3[nH]ccc13)CC2 (centres undefined) | 0 | 0 | ? | 79µM | 0 | 0
O=C(NCCCc1ccccc1)c1n[nH]c2c1CN(C(=O)c1ccc(F)c(F)c1)CC2 | - | 0 | 35µM | ? | 0 | 0
CC(NC(=O)C1CCN(C(=O)c2ncn3c2COC(c2ccc(F)cc2)C3)CC1)c1ccc(F)cc1 (centres undefined) | 0 | 0 | 0 | 0 | 0 | 0
CN(CC1CCOCC1)C(=O)CCCc1ccccc1 | 39.8µM | 0 | 0 | 0 | 0 | 0
Cc1c(-c2ccccc2)[nH]c2c(CNC(=O)c3ccc(=O)n(C)n3)cc(Cl)cc12 | ? | 0 | ? | 28µM | 0 | ?
